PubChem BioAssay AID1671189 (National Center for Advancing Translational Sciences (NCATS), 2021)
Hit rate of the full screen: of about 1,100 compounds, about 70 (6%) were called active. Not shown: some 22% with an inconclusive outcome. The full list was thinned out, with actives kept by preference. Values without a mark were called inactive. Calls follow the shape of the dose curve; as a rule, active = well fitted curve in the direction sought with a large enough effect; inconclusive = small, poorly fitted or top-dose-only effect, or another doubt; inactive = no such curve, though single readings can be large or run the other way.

molecular target: Polyunsaturated fatty acid lipoxygenase ALOX12 (Homo sapiens) (UniProt P18054); experiment: Confirmatory qHTS assay for inhibitors of human arachidonate 12S-lipoxygenase (ALOX12): Round 2; conditions: purified human 12-LOX, xylenol orange absorbance; series mostly up to 125 µM; activity change, negative = inhibition: at the top concentration
In short: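 Activity was measured as hydroperoxide formation via ferrous/xylenol orange, taking the 573 nm to 405 nm absorbance ratio. Reaction: 40 uM arachidonic acid, 30 min at room temperature, after 15 min compound preincubation with 150 nM enzyme, pH 7.0 Hepes buffer.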
% is scaled to controls: 0 for no effect and ±100 for the full control effect; potency is read from the fitted curve at half-maximal effect.

Sequence of Polyunsaturated fatty acid lipoxygenase ALOX12 (Homo sapiens) (P18054 whole entry, looked up): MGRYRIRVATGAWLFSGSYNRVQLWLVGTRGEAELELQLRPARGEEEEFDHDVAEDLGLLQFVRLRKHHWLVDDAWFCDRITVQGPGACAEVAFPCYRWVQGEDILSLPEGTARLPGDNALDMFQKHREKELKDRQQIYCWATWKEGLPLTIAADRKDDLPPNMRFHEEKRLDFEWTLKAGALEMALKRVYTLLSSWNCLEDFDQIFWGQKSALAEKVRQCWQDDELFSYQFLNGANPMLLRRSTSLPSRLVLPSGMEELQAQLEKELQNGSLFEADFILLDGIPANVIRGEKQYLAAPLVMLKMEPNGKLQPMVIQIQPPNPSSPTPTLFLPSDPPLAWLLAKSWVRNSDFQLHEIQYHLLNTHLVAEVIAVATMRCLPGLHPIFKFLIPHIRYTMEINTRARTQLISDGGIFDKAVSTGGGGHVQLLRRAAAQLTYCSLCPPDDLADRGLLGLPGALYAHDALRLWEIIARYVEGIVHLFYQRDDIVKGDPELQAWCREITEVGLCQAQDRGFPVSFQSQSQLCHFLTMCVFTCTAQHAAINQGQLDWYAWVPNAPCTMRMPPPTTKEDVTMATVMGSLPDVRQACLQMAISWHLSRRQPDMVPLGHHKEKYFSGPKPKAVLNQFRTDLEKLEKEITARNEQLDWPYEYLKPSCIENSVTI

| Compound | activity change, negative = inhibition | Potency |
| --- | --- | --- |
| O=C(OCC#CCSc1nnc(-c2cccc3ccccc23)o1)c1sccc1Cl | 8.4% [at 64.5 µM] |  |
| C#CCN(C)C(=O)[C@@H]1CCCN1[C@H](CC(C)C)C(=O)NC | -7.98% [at 64.5 µM] |  |
| CCCC(=O)N1Cc2ccccc2CC2(CCN(Cc3ccc(O)cc3)C2)C1 (stereo not drawn) | -12.5% |  |
| N#Cc1ccc(CN2CCn3c(nn(-c4cccc(Cl)c4)c3=O)C2)cc1 | -26.4% |  |
| CNC(=O)[C@@H](C1CCCCC1)N1CCC[C@H]1C(=O)N1CCC1 |  | 15.8 µM (active) |
| Cc1ccc(CN2CCC3(CC2)Cc2ccccc2CNC3=O)cc1C | -18.2% |  |
| NCc1cccc(-c2cc(C(F)(F)F)ccc2Cl)c1 | -40.7% |  |
| O=[S+]([O-])(Nc1ccc(N2CCNCC2)cc1)c1ccc(NCc2ccc(Cl)cc2O)cc1 |  | 21.7 µM (active) |
| C[S+](=O)([O-])N1Cc2ccccc2CC2(CCCCN2CC2CCNCC2)C1 (stereo not drawn) | -4.25% |  |
| CN1C(=O)[C@@H]2C[C@@H](CN2C2CCCC2)Oc2ccccc21 | 14.6% |  |
| O=C(C1CCCC1)N1Cc2ccccc2CC2(CCN(Cc3ccncc3)C2)C1 (stereo not drawn) | -11.8% |  |
| Cc1ccc2nc(C3CCCN(Cc4ccccc4)C3)[nH]c(=O)c2c1 (stereo not drawn) | -22% |  |
| O=C(N1CCCC1)N1CCn2c(nnc2-c2cncc(Br)c2)C1 | -10.2% |  |
| COc1cccc([S+](=O)([O-])N2CC(Oc3ccc(F)c(F)c3)C2)c1 | -5.6% |  |
| COc1ccc(-c2nc(C3CC3)nc3c2CCN(C(=O)c2ccc(C(F)(F)F)cc2)CC3)cc1 | -23.3% |  |
| c1ccc(COCCCc2cnc[nH]2)cc1 | -4.41% |  |
| CN1CC(=O)N(C2CCNC2)Cc2c(NCC3(O)CCCCC3)ncnc21 (stereo not drawn) | -19.9% |  |

| Compound | activity change, negative = inhibition | Potency |
| --- | --- | --- |
| CN1CC(=O)N(C2CCCNC2)Cc2c(NC3CCCCCC3)ncnc21 (stereo not drawn) | -16.7% |  |
| Cc1cc(C)cc(CN2CCC3(Cc4ccccc4CNC3=O)C2)c1 (stereo not drawn) | -13.7% |  |
| Cc1ccc(CN2CCC3(Cc4ccccc4CNC3=O)C2)cc1C (stereo not drawn) | -25.3% |  |
| CCC(=O)N1Cc2ccccc2CC2(CCCN(CC3CCNCC3)C2)C1 (stereo not drawn) | -7.83% |  |
| Cc1ccc(CN2CCc3oc(C)c(C(=O)N4CCSCC4)c3C2)cc1 | -4.93% [at 64.5 µM] |  |
| Clc1ccc(NCCN2CCCC2)cc1 |  | 90.2 µM (active) |
| O=C(NCc1ccncc1)c1cc(C2CC2)nc2c1c(C1CCCN1)nn2-c1ccccc1 (stereo not drawn) | -24.4% |  |
| CN1CC(=O)N(C2CCNCC2)Cc2c(NC3CCCCC3)ncnc21 | -13% |  |
| CC(=O)N1Cc2ccccc2CC2(CCN(Cc3ccncc3)C2)C1 (stereo not drawn) | -13.8% |  |
| CC(=O)NC1(C)CCN(Cc2cnc(-c3ccccc3OCc3ccccc3)s2)CC1 |  | 4.47 µM (active) |
| O=C1Nc2ccccc2C12CCN(Cc1ccccc1)C2 (stereo not drawn) | -20.4% |  |
| COc1ccc(C(=O)N2CC(Oc3ccc4c(c3)OCO4)C2)cc1 | -21.1% |  |
| N#Cc1cc2nc(O)c(O)nc2cc1[N+](=O)[O-] | -5.48% |  |
| O=C(c1cc(C2CC2)nc2onc(C3CCCNC3)c12)N1CCCCC1 (stereo not drawn) | -15.8% |  |
| O=C1NCc2ccccc2CC12CCN(Cc1ccc(Cl)cc1)C2 (stereo not drawn) |  | 27.5 µM (active) |
| Cc1ccc(C(=O)N2CCn3c(nnc3C3CCNCC3)C2)cc1 | -13.1% |  |
